Among the data in PubChem BioAssay are composite z-score values, retold here.

The target of the experiment is Albumin (Bos taurus) (UniProt P02769). Put plainly: compounds binding labelled BSA control protein – biochemical, small-molecule microarray, Alexa647 label, 635/667 nm fluorescence, artefact control for SMM control protein annotation, profiling panel (AID 1118).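 Further: score merges 667 nm emission intensity and signal-to-noise per printed compound spot.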 The conditions noted are these: BSA-A647 binding, fluorescence 635 nm, higher = more signal.
Chain of Albumin (Bos taurus) (P02769 whole entry, looked up): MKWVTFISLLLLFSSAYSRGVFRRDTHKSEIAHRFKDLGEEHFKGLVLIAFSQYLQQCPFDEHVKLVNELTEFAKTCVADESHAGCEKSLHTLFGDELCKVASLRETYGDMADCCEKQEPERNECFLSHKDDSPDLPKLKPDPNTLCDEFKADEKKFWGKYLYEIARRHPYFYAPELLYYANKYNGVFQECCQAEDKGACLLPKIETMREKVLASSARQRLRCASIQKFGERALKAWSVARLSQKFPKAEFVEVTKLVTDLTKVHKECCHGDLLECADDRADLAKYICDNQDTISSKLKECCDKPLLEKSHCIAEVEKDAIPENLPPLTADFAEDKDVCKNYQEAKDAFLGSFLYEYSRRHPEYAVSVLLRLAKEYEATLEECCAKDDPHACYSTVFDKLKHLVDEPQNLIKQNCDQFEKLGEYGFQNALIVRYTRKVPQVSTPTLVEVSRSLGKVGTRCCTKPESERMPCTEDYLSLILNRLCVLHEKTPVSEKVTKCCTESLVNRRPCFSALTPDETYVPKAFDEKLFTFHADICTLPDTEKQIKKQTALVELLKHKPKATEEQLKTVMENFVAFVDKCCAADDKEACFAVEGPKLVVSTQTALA
In the case of `CO[C@@H]1COC(=O)[C@@H]2CCCN2C(=O)[C@@H](C)COC(=O)[C@H](COCc2ccccc2)NC(=O)CC=C[C@H]1C`, the composite z-score was 0.0307. Turning to `C#CCCCON=C1C[C@@H](O)[C@@H](O)[C@@H]2[C@@H]3C(=O)N([C@@H](C)c4ccccc4)C(=O)[C@@H]3CC[C@H]12`, the composite z-score was 0.161. `COCCCNC(=O)[C@@]1(C)c2ccccc2C(=O)N(Cc2ccc(OC(F)(F)F)cc2)[C@H]1c1ccc(CO)cc1` had a composite z-score of -0.881. With `C=COC[C@H]1CN2[C@@H](CC[C@@H](C)[C@@H]2c2ccc(Br)cc2)C(=O)O1`, the composite z-score was determined as 0.496. In the case of `CC(CCN1CCCCc2nc(C)c(C)cc21)=NOC(C)CN1CCCc2nc(C)c(C)cc21` (stereo unspecified), the composite z-score was 0.493. In turn, `CC(C)=NOCc1ccc(-c2cc(-c3ccccc3)no2)cc1` yielded a composite z-score of -0.205. The value for `CCc1cc2c(nc1CC)CCN(CCC(C)=NOC[C@@H](O)[C@H]1O[C@@H]3OC(C)(C)O[C@@H]3[C@H]1O)C2` was 0.424. For `COc1cccc([C@H]2Oc3ccc(OC)cc3C(=NO[C@H](C)c3cn([C@@H]4COC[C@H]4O)nn3)[C@@H]2O)c1` the value was -0.224; for `O=C(NN=C1C[C@@H](O)[C@@H](O)[C@@H]2[C@@H]3C(=O)N(c4ccc(F)cc4F)C(=O)[C@@H]3CC[C@@H]12)OCc1ccccc1`, 0.458. `CCOC(=O)[C@H](Cc1ccccc1)NC(=O)CCC1CC(OC(=O)NCc2ccc3c(c2)OCO3)CC2(CCCC(COC(=O)NCc3cccc(C(F)(F)F)c3)O2)O1` (stereo partly specified) had a composite z-score of -0.0075. For `C[C@@H](c1ccccc1)N1C(=O)[C@H]2[C@H]3[C@H](O)C=CC(=O)[C@@H]3CC[C@H]2C1=O` the value was 0.0343; for `Cc1cc2c(c(=O)o1)[C@H](O)[C@H]1O[C@H]1C2=O`, -1.02. The value for `COc1ccc(COC(=O)NN=C2C[C@@H](O)[C@@H](O)[C@@H]3[C@@H]4C(=O)N(c5ccc(F)cc5F)C(=O)[C@@H]4CC[C@@H]23)cc1` was 0.688.

The molecule `CO[C@@H]1COC(=O)CCC[C@@H](C)[C@H](OC)COC(=O)CCC[C@H]1C` had a composite z-score of -0.27.

Consider `O=C1C[C@@H](O)[C@@H](O)[C@@H]2[C@@H]3C(=O)N(Cc4ccc5c(c4)OCO5)C(=O)[C@@H]3CC[C@@H]12`, for which the composite z-score turned out to be 0.295.

Molecule `CC=CC1=C(CO)[C@H](O)[C@H]2O[C@H]2[C@H]1O` returned a composite z-score of -0.15. The value for `CC(C)[C@H](NC(=O)OC(C)(C)C)[C@@H](O)CC(=O)OC(C)(C)C` was -0.493; that for `CO[C@H]1COC(=O)[C@@H]2CCCN2C(=O)CC=C[C@@H](C)[C@H](OC)COC(=O)CC=C[C@@H]1C` was -0.806. As for `COC(=O)[C@H](C)NC(=O)CCC1CC(OC(=O)NCCc2ccc(F)cc2)CC2(CCCC(COC(=O)NCCc3ccc(Cl)cc3)O2)O1` (stereo partly specified), the composite z-score was -0.167. `CC(C)=CCCC(C)=CCON=C1[C@H]2CCn3c(=O)n(C)c(=O)n3[C@H]2[C@H](O)[C@@H]2O[C@H]12` yielded a composite z-score of -0.286. Take `O=C(NN=C1C[C@@H](O)[C@@H](O)[C@@H]2[C@@H]3C(=O)N(c4cccc(Oc5ccccc5)c4)C(=O)[C@@H]3CC[C@@H]12)OCc1ccccc1`: the composite z-score turned out to be 0.564.

Take `CC(=O)OC[C@H]1O[C@H](C#CCCCc2ccccc2)C=C[C@@H]1OC(C)=O`: the composite z-score came to 0.495. In turn, `CC(CCN1CCc2nc(-c3ccccc3)c(-c3ccccc3)cc2C1)=NO[C@H](C)c1cn([C@@H]2COC[C@H]2O)nn1` came in with a composite z-score of 0.156. With `O[C@@H](Cc1ccccc1)[C@H]1C2C=CCCC(c3ccccc3)=C2CN1Cc1cccc(Cl)c1` (stereo partly specified), the composite z-score is -0.158.

Consider `COc1ccc([Si](C)(C)[C@H]2[C@H](CCO)O[C@@]3(C(=O)N(Cc4cccc(NC(=O)[C@H](C)O)c4)c4ccccc43)[C@@H]2C)cc1`, for which the composite z-score was determined as 0.564. For the molecule `O=C1NC(=O)C2C1C=CC(C(O)Cc1ccccc1)N2Nc1ccccn1` (stereo unspecified), the composite z-score amounted to 0.461. The value for `CC(CCC(=O)OC[C@H]1O[C@H](C#Cc2ccccc2)C=C[C@@H]1Oc1ccc(C)cc1)=NOC[C@@H](O)COCc1ccco1` was -0.515; that for `CC1CC/C=C\[C@H]2OC34C=CCN(Cn5nnc6ccccc65)C(=O)[C@H]3N(CCO)C(=O)[C@@H]4C2C(=O)O1` (stereo partly specified) was 1.13; that for `CCOC(=O)CCN1C(=O)[C@H]2[C@H]3[C@H](O)[C@H](O)CC(=NNC(=O)OCc4ccc(OC)cc4)[C@@H]3CC[C@H]2C1=O` was 0.0708. `CCN1C(=O)[C@H]2[C@H]3[C@H](O)[C@H](O)CC(=NOC(C)CN4CCCCc5nc(C)c(C)cc54)[C@@H]3CC[C@H]2C1=O` (stereo partly specified) showed a composite z-score of -0.428.

`C#CCCCON=C1C[C@@H](O)[C@@H](O)[C@@H]2[C@@H]3C(=O)N(CCC(=O)OCC)C(=O)[C@@H]3CC[C@@H]12` had a composite z-score of 0.674.
